Screening results (PubChem)
Rab9 prom act = activates the Rab9 promoter; Huh7 Rab9 promoter-luciferase reporter, luminescence, 24 h; 320,000 tested, 2.8% active; Potency, µM (titrated, usually from 9.22 µM), hits mostly activators; note: nearly all actives have a fitted effect of over 60% in size
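Quantitative HTS format; Huh7 Rab9-luciferase reporter cells (1500/well) receive compound 2 h post-plating, incubate 24 h at 37 °C, then get luciferase reagent for 10 min before luminescence reading.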
KinaseGlo FLuc = Kinase-Glo luciferase inhibition (counter-screen); Kinase-Glo luciferase, ATP luminescence, 8 min; Potency, µM (top dose mostly 38.3 µM), usual class: inhibitors; 200,000 tested, 0.28% active; AID 1379; note: nearly all actives have a fitted effect of over 60% in size
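Inhibition of Kinase-Glo luciferase light generation was assessed at 10 uM ATP in pH 7.2 imidazole buffer, with luminescence measured after eight minutes at ambient temperature.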
SMN2 splice up = enhancers of SMN2 splice variant expression | 210,000 tested, 2.8% active | HEK293 SMN2-luciferase splicing reporter, luminescence, 30-36 h | AID 1458 | Potency, µM (highest dose often 46.1 µM), actives largely listed as activators; note: nearly all actives have a fitted effect of over 55% in size
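HEK293 cells carry an SMN2 minigene-luciferase reporter in which exon 7 inclusion puts luciferase in frame. Cells were seeded at 2000 cells/well, attached for 10-12 hours, then exposed to compounds for 30-36 hours at 37C before ONE-Glo luminescence.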
ELG1 genotoxic = genotoxicity induction in ELG1-luciferase HEK293T cells | Potency, µM (top dose mostly 46 µM), hits mostly activators | HEK293T ELG1-luciferase reporter, luminescence, 16 h | 330,000 tested, 1.3% active; note: nearly all actives have a fitted effect of over 60% in size
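Quantitative HTS format in 1536-well plates. HEK293T ELG1-luciferase reporter cells receive test compound and are incubated 16 hr at 37 °C, 5% CO2; ONE-Glo added, 30 min room temperature, then luminescence read.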
NPC1 prom act = NPC1 promoter activation | 320,000 tested, 2.4% active | Potency, µM (doses to about 9.22 µM), actives largely listed as activators | Huh7 NPC1 promoter luciferase reporter, 24 h; note: nearly all actives have a fitted effect of over 60% in size
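Readout is luciferase luminescence, reflecting NPC1 promoter activation in stably transfected Huh7 cells after 24 h compound exposure at 37 °C in reduced-serum medium with 10% FBS.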
FLuc counter = counter-screen for miR-21 project: firefly luciferase inhibitors or activators | P08659 | purified FLuc, Km substrates, luminescence inhibition | Potency, µM (doses to about 57.5 µM), hits mostly inhibitors | 360,000 tested, 6.9% active; note: nearly all actives have a fitted effect of over 55% in size
Target sequence (P08659 whole entry, looked up): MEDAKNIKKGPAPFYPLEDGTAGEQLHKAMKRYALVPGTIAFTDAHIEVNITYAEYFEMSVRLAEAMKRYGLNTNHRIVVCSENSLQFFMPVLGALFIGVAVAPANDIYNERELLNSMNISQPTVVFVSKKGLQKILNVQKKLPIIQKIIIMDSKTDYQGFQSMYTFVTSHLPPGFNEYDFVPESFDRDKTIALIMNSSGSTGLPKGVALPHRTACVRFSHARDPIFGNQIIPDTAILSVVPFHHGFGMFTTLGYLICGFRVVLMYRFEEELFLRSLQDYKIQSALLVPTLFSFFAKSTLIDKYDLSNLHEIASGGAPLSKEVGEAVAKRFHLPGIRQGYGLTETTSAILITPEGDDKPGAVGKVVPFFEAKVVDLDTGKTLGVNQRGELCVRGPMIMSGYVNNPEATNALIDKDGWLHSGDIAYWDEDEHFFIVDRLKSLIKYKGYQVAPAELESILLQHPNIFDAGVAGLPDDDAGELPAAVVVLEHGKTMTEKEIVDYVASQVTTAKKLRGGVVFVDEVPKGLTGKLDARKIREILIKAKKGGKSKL
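Purified P. pyralis luciferase, 10 nM final, with Km-level 10 uM D-luciferin and 10 uM ATP in 50 mM Tris acetate pH 7.5, 10 mM Mg acetate, 0.01% Tween-20, 0.05% BSA; 6-point qHTS titration about 60 µM downward; luminescence read.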
Hits are given with their value; n = inactive; u = inconclusive; x = no result shown; [ ] = dose if it differs, or a comment. A selection: hits, their analogues and other compounds. The true share with any hit is near 7.4%. Calls come from the whole dose curve; as a rule, active = well fitted curve in the direction sought with a large enough effect; inconclusive = small, poorly fitted or top-dose-only effect, or another doubt; inactive = no such curve, though single readings can be large; an effect the other way counts as inactive or inconclusive.

SMILES	Rab9 prom act	KinaseGlo FLuc	SMN2 splice up	ELG1 genotoxic	NPC1 prom act	FLuc counter
O=C(COc1ccc(Br)cc1)Nc1ccc(C(=O)OC2CCCCC2)cc1	x	x	n	x	x	n
COc1cccc(N/C=C/C(=O)c2ccc(OC)c(OC)c2)c1	u	x	x	u	3.5µM	1.3µM
Cc1cc(C(=O)COC(=O)c2ccc[nH]c2=O)c(C)n1C1CC1	3.5µM	n	u	u	u	4.8µM
COCCn1c(C)cc(C2=NNC(=Nc3ccccc3F)SC2)c1C	n	n	n	u	u	0.54µM
O=C(Nc1ccc(N2CCOCC2)c(Cl)c1)c1ccc([N+](=O)[O-])o1	u	n	u	u	n	12µM
COC(=O)CSc1ncnc2c1sc1nc3c(cc12)COC(C)(C)C3	u	n	n	n	n	u
Cc1ccc(NC(=O)CSc2nnc(-c3cccnc3)o2)c(C)c1	n	x	x	u	n	n
O=C(c1ccccc1)N1CCSC1=S	n	n	n	n	n	n
O=c1ccc(S(=O)(=O)N2CCCC2)cn1Cc1ccc(F)cc1	n	x	x	n	n	n
C/C(=N/N=C/c1ccc(N(C)C)cc1)c1ccccc1	0.11µM	8.9µM	0.5µM	0.37µM	0.28µM	0.17µM
COc1ccc(/C=C2\SC(=S)N(CCCC(=O)Nc3cccc(C(=O)O)c3)C2=O)cc1OC	n	x	x	n	n	n
COc1cc(/C=N/Nc2ccccn2)ccc1O	u	x	x	9.2µM	n	6.01µM
N#C[C@H](c1ccccc1)N1CCCN([C@@H](C#N)c2ccccc2)C1c1ccccc1O (stereo not given in full)	x	n[7.66 µM]	n[9.22 µM]	x	x	x
Cc1ccc(NC(=O)c2ccco2)cc1C	3.98µM	u	15.8µM	u	2.82µM	9.53µM
Clc1cccc(Nc2ncnc3c2nc2n3CCCCC2)c1	x	x	x	x	x	6.7µM
Cc1cccc(NC(=O)C2CCCN2S(=O)(=O)c2ccc3nc(-c4ccccc4)[nH]c3c2)c1 (stereo not given)	x	x	x	x	x	n
COc1cccc(CNC(=O)Cn2cc3c(n2)-c2c(oc(C(=O)N4CCCC4)c2C)CC3)c1OC	x	x	x	x	x	n
COC(=O)c1ccc(/C=C/C(=O)c2ccc(OC)cc2)cc1	n	n	n	n	u	10.7µM
N/C(=N\OC(=O)Cc1ccc(-c2ccccc2)cc1)c1ccccn1	n	n	n	u	n	u
O=c1c(-c2ccc(F)c(F)c2)nc2cncnc2n1Cc1ccccc1	x	n	n	x	x	x
O=C(Nc1ccc(Br)cc1F)c1ncoc1-c1ccco1	x	x	x	x	x	n
Cc1ccc(Cl)cc1NCc1nnc2n1CCCCC2	x	x	x	x	x	n
O=C(NCc1ccco1)c1ccc(Cn2c(SCc3ccccc3F)nc3cccnc32)cc1	x	x	x	x	x	8.5µM
O=[N+]([O-])c1ccc2nc(-c3ccccc3)oc2c1	3.2µM	n	11µM	u	2.8µM	9.5µM
Cc1ccc(C(=O)NCC(c2ccco2)S(=O)(=O)c2ccccc2)cc1C (stereo not given)	x	x	x	x	x	n
SMILES	Rab9 prom act	KinaseGlo FLuc	SMN2 splice up	ELG1 genotoxic	NPC1 prom act	FLuc counter
Cc1ccc(CNC(=O)CCc2nnc3n(C)c(=O)c4sccc4n23)cc1	x	x	n	x	x	n
S=C(c1ccc(-c2ccc(Br)cc2)o1)N1CCOCC1	2µM	x	x	u	3.5µM	3µM
Nc1n[nH]c(N)c1N=Nc1cccc(C(F)(F)F)c1	n	x	x	n	n	n
Cc1cc(C)n2nc(C(=O)Nc3ccc4c(c3)OCO4)nc2n1	n	u	u	u	n	24µM
CCc1cnc2c(c1SCC(=O)c1ccc(Cl)cc1)c(=O)n(C)c(=O)n2C	x	x	x	x	x	n
COc1cccc(C(=O)Nc2cccc3ccccc23)c1OC	n	x	x	n	n	u
CC(C)C[C@@H](CSc1ccc(Br)cc1)N1CCN(CC(C)C)CCC1=O	n	x	x	n	u	15.1µM
CCOC(=O)C1=C(CS(=O)(=O)c2ccc(C(C)(C)C)cc2)NC(=O)NC1c1cccc(OC)c1 (stereo not given)	x	x	n	x	x	n
CCCCN(CC)C(=O)CSc1nc2n[nH]c(C)c2c(=N)n1-c1cccc(Cl)c1	x	x	x	x	x	n
O=C(COC(=O)c1ccccn1)Nc1nc(-c2ccccc2)cs1	n	x	x	n	n	u
CC(C(=O)O)c1ccc(C(=O)c2ccccc2)s1 (stereo not given)	n	x	x	u	n	17µM
Cc1cc(C)cc(Oc2c(C(F)(F)F)oc3c(CN4CCCC(C)C4)c(O)ccc3c2=O)c1 (stereo not given)	x	x	n	x	x	n
COc1cc(Cl)ccc1OCc1cc(C(=O)N2C[C@]3(C)C[C@H]2CC(C)(C)C3)no1	1.8µM	x	x	u	u	19µM
C=CCNC(=O)/C(C#N)=C/c1ccc2c(c1)OCCO2	n	n	n	n	n	12µM
O=C(O)Cn1cc(/C=C2\SC(=O)N(c3ccccc3)C2=O)c2ccccc21	n	n	n	n	n	12µM
C/C=C\C=C/C(=O)Nc1cccc(C2=NOC3(C2)C[C@H](C(N)=O)N(C(=O)CC)C3)c1 (stereo not given in full)	n	x	x	n	n	19µM
CC(=O)c1sc(NC(=O)c2ccco2)nc1-c1ccccc1	u	n	n	14.6µM	u	10.7µM
CCOc1cccc2cc(-c3csc(NC(=O)CCC(=O)NCCCN4CCC(C)CC4)n3)c(=O)oc12	4µM	n	8.9µM	10µM	n	17µM
Cn1c(SCc2ccccc2F)nc2cccnc21	2.2µM	n	13µM	u	1.4µM	9.5µM
CCCCNc1nc(SC)nc2nc[nH]c12	x	n[7.66 µM]	n[9.22 µM]	x	x	x
COc1cccc(C(=O)Nc2cnn(C(C)C)c2)c1	2.5µM	n	x	u	u	u
Oc1ccc(/C=N/NC(=S)N/N=C/c2ccc(O)cc2)cc1	n	4.5µM	u	u	n	0.19µM
COC(=O)c1cc2oc(C)cc2n1CC(=O)Nc1ccc(C(C)C)cc1	x	x	n	x	x	u
COc1ccc(-c2cc3c(=O)n(CC(=O)NCCCN4CCC(N5CCCCC5)CC4)ncn3n2)cc1	n	x	x	n	u	11µM
COC(=O)c1ccc(C2NC(=O)c3c(sc(C)c3C)N2)cc1 (stereo not given)	n	x	x	n	n	u
SMILES	Rab9 prom act	KinaseGlo FLuc	SMN2 splice up	ELG1 genotoxic	NPC1 prom act	FLuc counter
COc1ccc(CCNC(=O)C(=O)NCC(c2ccco2)S(=O)(=O)c2ccc(F)cc2)cc1 (stereo not given)	x	x	x	x	x	n
Cc1c(Oc2ccc(C(F)(F)F)cc2[N+](=O)[O-])ccc2c3c(c(=O)oc12)CCC3	n	n	n	n	n	n
O=C1c2ccccc2COc2ccc(O)cc21	u	n	n	n	n	u
CC(=O)CSc1nc2ccc(Nc3nc(N4CCOCC4)nc(N4CCOCC4)n3)cc2s1	n	n	25µM	n	n	n
CCNC(=S)Nc1ccc(N2CCCCC2)cc1	n	n	17.8µM	n	n	n
COc1ccc(Cl)cc1NC(=O)CN(C)C(=O)CCSc1ccc(C)cc1	n	x	x	n	n	19µM
COc1ccc(C(CNC(=O)c2cc3ccccc3o2)N2CCCC2)cc1 (stereo not given)	n	x	x	n	n	n
COCCCN=C1NN=C(c2cc(C)n(-c3ccccc3F)c2C)CS1	0.32µM	n	n	n	u	2.4µM
COC(=O)c1ccc(C(=O)OC)c(N)c1	n	n	n	n	n	u
